Sampled rows, rich in hits. Any-hit rate of the full collection: about 13%.
ALDH1A1 block: qHTS Assay for Inhibitors of Aldehyde Dehydrogenase 1 (ALDH1A1). hit rate 7.3% among 220,000. Purified ALDH1A1, NADH fluorescence, propionaldehyde substrate. Aldehyde dehydrogenase 1A1 (Homo sapiens), P00352. AID 1030, 2008. Potency, µM (doses to about 75.3 µM), for the others: at the highest dose activity, negative = inhibition, actives largely listed as inhibitors; active = well fitted inhibition curve with a large enough effect, not every such curve was filed as active; inconclusive = small, poorly fitted or top-dose-only effect, or another doubt; inactive = no such curve, though single readings can be large or run the other way;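 note: potency is the fitted concentration of half-maximal effect; plate controls were no enzyme wells and a reference inhibitor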
G9a block: qHTS Assay for Inhibitors of Histone Lysine Methyltransferase G9a; Histone-lysine N-methyltransferase EHMT2 (Homo sapiens), Q96KQ7; G9a H3K9 monomethylation, AlphaScreen, 2 h; Potency, µM (top dose mostly 102 µM), inactives show top-dose activity, negative = inhibition, hits mostly inhibitors; hit rate 8.8% among 350,000; note: potency is the fitted concentration of half-maximal effect; % is set by controls: 0 for no effect and ±100 for the full control effect; nearly all actives have a fitted effect of over 75% in size
Target sequence (Q96KQ7 913-1193 limits assumed): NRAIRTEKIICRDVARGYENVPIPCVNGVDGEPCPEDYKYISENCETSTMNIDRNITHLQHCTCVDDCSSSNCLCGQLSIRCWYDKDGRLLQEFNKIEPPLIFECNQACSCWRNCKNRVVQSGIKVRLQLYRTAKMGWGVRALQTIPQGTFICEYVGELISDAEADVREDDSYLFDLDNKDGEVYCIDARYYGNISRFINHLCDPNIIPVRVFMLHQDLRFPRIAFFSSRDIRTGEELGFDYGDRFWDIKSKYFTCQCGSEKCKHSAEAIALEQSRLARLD
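Quantitative HTS format: methyltransferase activity on a biotin-tagged H3K9 peptide is measured by AlphaScreen, using a rabbit anti-monomethyl-H3K9 antibody with streptavidin donor and anti-IgG acceptor beads. Final levels are 20 nM enzyme, 500 nM peptide, 20 uM SAM; 2 h RT.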
LMNA splice mod: qHTS Assay for Modulators of Lamin A Splicing; HeLa LMNA splicing GFP/RFP minigene ratio, 48 h; Potency, µM (series often up to 46.1 µM), for the others: top-dose ratio change, negative = inhibition, usual class: inhibitors; hit rate 0.01% among 200,000; AID 1487, 2009; active = well fitted inhibition curve with a large enough effect in the signal ratio, with a control signal flat, not every such curve was filed as active; inconclusive = small, poorly fitted or top-dose-only effect, or effect the other way, or a change in a side signal; the % refers to the signal ratio; note: potency is the fitted concentration of half-maximal effect; % is set by controls: 0 for no effect and ±100 for the full control effect
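S3 HeLa stable clones carrying a lamin A-EGFP splicing minigene plus DsRed2 were seeded at 600 cells/well in Opti-MEM with 2% FBS, pin-dosed and incubated 48 h at 37°C. Acumen cytometry (488 nm) gave the GFP/RFP total-intensity ratio.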
miR-21 act: qHTS Assay for Modulators of miRNAs and/orActivators of miR-21. HeLa miR-21 FLuc reporter, luciferase, 48 h. Potency, µM (series often up to 38.3 µM), for inactives: top-dose activity change, positive = activation, most hits filed as activators. 340,000 tested, under 10 active. AID 2288, 2010;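 note: % of control where 0% means no effect; miR-21 action dims this reporter so a rising signal means less miR-21 action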
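HeLa miR-21-FLuc reporter line, endogenous miR-21; 2000 cells/well in DMEM/10% FBS; compound titration up to ~40uM final, 48 h, 37 degree Celsius; luciferase detection reagent, 15 min lysis, CCD luminescence.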
KDM4E inh: qHTS Assay for Inhibitors of Human Jumonji Domain Containing 2E (JMJD2E); AID 2147, 2009; Potency, µM (doses to about 57.1 µM), without a hit: at the top dose activity change, negative = inhibition, most hits filed as inhibitors; JMJD2E catalytic domain, FDH-coupled NADH fluorescence (FDH is formaldehyde dehydrogenase); Lysine-specific demethylase 4E (Homo sapiens), B2RXH2; hit rate 1.6% among 230,000; active = well fitted inhibition curve with a large enough effect, not every such curve was filed as active; inconclusive = small, poorly fitted or top-dose-only effect, or another doubt; inactive = no such curve, though single readings can be large or run the other way;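 note: potency is the fitted concentration of half-maximal effect; 0% = wells with enzyme and -100% = buffer wells without enzyme; nearly all actives have a fitted effect of over 50% in size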
Target sequence (B2RXH2 1-337 limits assumed): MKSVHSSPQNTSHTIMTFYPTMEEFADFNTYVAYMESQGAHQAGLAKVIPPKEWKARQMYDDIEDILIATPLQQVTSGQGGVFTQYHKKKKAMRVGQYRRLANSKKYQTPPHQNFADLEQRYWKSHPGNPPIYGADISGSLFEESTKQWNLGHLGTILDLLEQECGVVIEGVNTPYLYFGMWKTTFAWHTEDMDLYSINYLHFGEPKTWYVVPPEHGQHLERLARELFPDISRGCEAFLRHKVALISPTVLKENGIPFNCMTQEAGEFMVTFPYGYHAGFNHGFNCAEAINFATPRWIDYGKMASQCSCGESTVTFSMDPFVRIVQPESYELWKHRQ
Sfp PPTase inh: qHTS Assay for Inhibitors of Bacillus subtilis Sfp phosphopantetheinyl transferase (PPTase); Potency, µM, for inactives: largest response in the series, negative = inhibition, hits mostly inhibitors; Biochemical Sfp PPTase activity, qHTS; 4'-phosphopantetheinyl transferase ffp (Bacillus subtilis), Q9F4F7; hit rate 3.5% among 310,000; AID 1490, 2009;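 note: the enzyme is Sfp with the accession as filed and its product quenches rhodamine fluorescence; potency is the fitted concentration of half-maximal effect; 0% = enzyme reaction without inhibitor and -100% = no enzyme wells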
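Buffer: 50 mM Hepes-Na pH 7.6, 10 mM MgCl2, 0.01% Nonidet P-40, 0.01% BSA. Enzyme 15 nM, pre-exposed to compound 15 min; substrates then added and fluorescence change tracked over 30 min.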
Active calls of the source: *; ? = inconclusive; . = no result given; [ ] = remark or other dose. Unless noted, calls come from the whole dose curve; as a rule, active = well fitted curve in the direction sought with a large enough effect; inconclusive = small, poorly fitted or top-dose-only effect, or another doubt; inactive = no such curve, though single readings can be large; an effect the other way counts as inactive or inconclusive.

SMILES	ALDH1A1 block	G9a block	LMNA splice mod	miR-21 act	KDM4E inh	Sfp PPTase inh
COc1ccc(Cn2ccnc2SCC(=O)Nc2ccc3c(c2)OCCO3)cc1	.	-9%[59 µM]	4%[46 µM]	-12%	.	.
COc1ccc(-c2nnc(SCC(=O)O)n2Cc2ccccc2)cc1	.	.	.	0%	.	18%
Cc1ccc(/C=C/C(=O)O)cc1S(=O)(=O)Nc1ccccc1C(=O)O	3%	?	-8%[46 µM]	2%	?	-4%
C=CCCC(=O)Nc1nc(C)c(-c2csc(Nc3cc(OC)ccc3OC)n2)s1	-5%	10µM*	?	24%	?	1%
O=C(NCc1ccc(F)cc1)c1c2c(nc3ccccc13)CCN(Cc1ccccc1)C2	?	45µM*	-6%	-1%	-7%	3%
Cc1cc(/C=N/n2cnnc2)c(C)n1-c1ccc(Cl)cc1	?	14µM*	?	-8%	?	-9%
COc1ccc2[nH]c(=O)c(CN(c3ccccc3)S(=O)(=O)c3ccccc3)cc2c1	.	12%	.	-4%	.	4%
CC(C)(C)c1ccc(C(=O)NNc2cc(N3CCOCC3)nc(N3CCOCC3)n2)cc1	-14%	-15%[12.7 µM]	.	3%	-6%	-29%
FC(F)(F)c1nc2cc3nc4ccccc4[nH]c3cc2n1	.	40µM*	.	-33%	-18%	2%
CC(=O)Nc1ccc(-n2c(C)ccc2-c2ccccc2)cc1	.	?	.	1%	.	-7%
O=C(CC(c1ccc(F)cc1)c1ccco1)N1CCCC1 (stereo not drawn)	?	40µM*	10%	-3%	-8%	32µM*
CC1CC(C)CN(S(=O)(=O)c2ccc(NC(=O)CN3C(=O)NC(C)(c4ccccc4)C3=O)cc2)C1 (stereo not drawn)	.	.	.	2%	.	0%
CCOc1cc(/C=C(\C#N)C(N)=O)ccc1OS(=O)(=O)c1ccccc1	13µM*	-29%[59 µM]	-13%	-9%	-1%	?
O=c1c2ccccc2nc(-c2ccccc2)n1CCCn1ccnc1	12%	-4%[12.7 µM]	-9%	-13%	10%	14%
O=C(NCCc1csc(-c2ccc(C(F)(F)F)cc2)n1)c1ccc(F)c(F)c1	.	3%[59 µM]	?	?	.	.
CCOc1ccccc1CNC(=O)c1ccc2nc(N3CCC(C)CC3)sc2c1	.	-1%[59 µM]	.	-36%	.	.
Cc1ccc(OCC(O)CN2CCOCC2)c(C)c1 (stereo not drawn)	.	89µM*	.	-29%	.	6%
O=C(Nc1cccc(-c2cn3c(n2)SCC3)c1)c1ccc2ccccc2n1	-8%	8.9µM*	?	-23%	-18%	0%
O=[N+]([O-])c1ccc(CN2CCN(c3ccccc3Cl)CC2)o1	.	28µM*	.	1%	.	?
O=c1c(C(c2ccc(O)cc2)c2c(O)nc3n(c2=O)CCS3)c(O)nc2n1CCS2	13µM*	?	-10%	3%	1%	14µM*
O=C1CCC[C@@H]2CC(NCc3ccc(Cl)c(Cl)c3)C[C@@H]3CCN1[C@H]23 (stereo partly drawn)	6%	?	.	.	.	-9%
CC1(c2ccc3ccccc3c2)NC(=O)N(CC(=O)N2CCCC(C(F)(F)F)C2)C1=O (stereo not drawn)	.	2%[59 µM]	.	.	.	.
COc1ccc(S(=O)(=O)N(C)c2ccc(C(=O)Nc3c(C)n(C)n(-c4ccccc4)c3=O)cc2)cc1	.	0%	.	-1%	.	0%
CSc1n[nH]c2nc3c(c(=O)n12)C1(CCCCC1)Cc1ccccc1-3	?	.	20%[46 µM]	0%	?	18µM*
CCN(CC)Cc1c(C(=O)N2CCc3ccccc3C2)nc2ccc(Cl)cn12	13µM*	8%[0.501 µM]	.	-1%	0%	-9%
SMILES	ALDH1A1 block	G9a block	LMNA splice mod	miR-21 act	KDM4E inh	Sfp PPTase inh
COc1cc(NS(=O)(=O)c2ccc(NC(=O)COc3cccc(C)c3)cc2)nc(OC)n1	.	25µM*	.	-3%	.	-22%
Cc1nnc(Nc2ccc(C(=O)O)cc2)[nH]c1=O	3%	3%	.	4%	1%	9%
CC(C)(C)OC(=O)NC(NC(=O)OCC1c2ccccc2-c2ccccc21)C(=O)O (stereo not drawn)	.	.	.	.	.	-28%
O=C(c1ccccc1)N1CCN(CC(O)COc2cccc3ccccc23)CC1 (stereo not drawn)	.	-6%[0.501 µM]	.	-7%	.	4%
Fc1ccccc1Cc1noc(CN2CCC(OCc3cccnc3)CC2)n1	?	.	6%[46 µM]	-41%	6%	35µM*
CN(CC(=O)NCc1ccccc1)S(=O)(=O)c1ccc2[nH]c3c(c2c1)CCCC3	.	?	?	-1%	.	.
CCNc1ncc2nc(-c3cn(C)c4ccccc34)c(=O)n(-c3ccccc3)c2n1	12%	-2%[0.501 µM]	?	.	.	15%
Cc1ccccc1NC(=O)CSc1nnc(C2CC2)n1CC1CCCO1 (stereo not drawn)	.	-13%	.	1%	.	0%
C/C=C\C1=C(CO)[C@H](O)[C@H]2O[C@H]2[C@H]1O	-12%[13.5 µM]	.	.	.	.	8%
O=C(CSc1nc2ccccc2s1)Nc1ccc(Cl)c(C(=O)O)c1	2.5µM*	2.8µM*	.	-6%	-11%	22µM*
O=C(Nc1cc2c(cc1C(=O)c1ccccc1)OCCO2)c1ccc(Br)cc1	.	9%[59 µM]	.	-4%	.	.
CCOC(=O)c1cc(-c2ccccc2)n(CCC(=O)NCc2ccccc2Cl)c1C	.	-22%[59 µM]	-18%[46 µM]	2%	.	.
CN(C)CCCN(C(=O)c1ccc2c(c1)OCCO2)c1nc2ccc(Cl)cc2s1	.	.	.	-26%	.	-6%
O=C(CCl)Oc1ccc2occ(C(=O)c3cccs3)c2c1	0.79µM*	?	19%	-42%	-1%	-4%
Cc1[nH]c2ccccc2c1C(c1ccncc1)N1CCCCC1 (stereo not drawn)	-6%	35µM*	.	5%	0%	8%
O=C(NC(Cc1ccccc1)C(=O)O)/C(=C/c1ccco1)NC(=O)c1cccc([N+](=O)[O-])c1 (stereo not drawn)	8%	45µM*	.	3%	-6%	7%
COc1ccc(C(=O)C2CCCN(C(=O)c3noc4c3CCCC4)C2)c(C)c1 (stereo not drawn)	5µM*	-2%	29%[46 µM]	-1%	?	4%
